In the supplement of paper PMC11732987, “Enantioselective OTUD7B fragment discovery through chemoproteomics screening and high-throughput optimisation” (Communications Chemistry, 2025):

Experiments:
Assay in all cases: log2 ratio of Biotin-Ahx-Ub-VS probe labelling (fragment/DMSO); higher = less target engagement (more negative = stronger competition), active = hit call of the paper (q ≤ 0.05, log2 ratio ≤ -1)
Details in all cases: compound concentration: 200 uM; treatment time: 3 h
ALG13 = biological target: T1, ALG13 (UniProt Q9NP73)
T1 sequence (whole entry): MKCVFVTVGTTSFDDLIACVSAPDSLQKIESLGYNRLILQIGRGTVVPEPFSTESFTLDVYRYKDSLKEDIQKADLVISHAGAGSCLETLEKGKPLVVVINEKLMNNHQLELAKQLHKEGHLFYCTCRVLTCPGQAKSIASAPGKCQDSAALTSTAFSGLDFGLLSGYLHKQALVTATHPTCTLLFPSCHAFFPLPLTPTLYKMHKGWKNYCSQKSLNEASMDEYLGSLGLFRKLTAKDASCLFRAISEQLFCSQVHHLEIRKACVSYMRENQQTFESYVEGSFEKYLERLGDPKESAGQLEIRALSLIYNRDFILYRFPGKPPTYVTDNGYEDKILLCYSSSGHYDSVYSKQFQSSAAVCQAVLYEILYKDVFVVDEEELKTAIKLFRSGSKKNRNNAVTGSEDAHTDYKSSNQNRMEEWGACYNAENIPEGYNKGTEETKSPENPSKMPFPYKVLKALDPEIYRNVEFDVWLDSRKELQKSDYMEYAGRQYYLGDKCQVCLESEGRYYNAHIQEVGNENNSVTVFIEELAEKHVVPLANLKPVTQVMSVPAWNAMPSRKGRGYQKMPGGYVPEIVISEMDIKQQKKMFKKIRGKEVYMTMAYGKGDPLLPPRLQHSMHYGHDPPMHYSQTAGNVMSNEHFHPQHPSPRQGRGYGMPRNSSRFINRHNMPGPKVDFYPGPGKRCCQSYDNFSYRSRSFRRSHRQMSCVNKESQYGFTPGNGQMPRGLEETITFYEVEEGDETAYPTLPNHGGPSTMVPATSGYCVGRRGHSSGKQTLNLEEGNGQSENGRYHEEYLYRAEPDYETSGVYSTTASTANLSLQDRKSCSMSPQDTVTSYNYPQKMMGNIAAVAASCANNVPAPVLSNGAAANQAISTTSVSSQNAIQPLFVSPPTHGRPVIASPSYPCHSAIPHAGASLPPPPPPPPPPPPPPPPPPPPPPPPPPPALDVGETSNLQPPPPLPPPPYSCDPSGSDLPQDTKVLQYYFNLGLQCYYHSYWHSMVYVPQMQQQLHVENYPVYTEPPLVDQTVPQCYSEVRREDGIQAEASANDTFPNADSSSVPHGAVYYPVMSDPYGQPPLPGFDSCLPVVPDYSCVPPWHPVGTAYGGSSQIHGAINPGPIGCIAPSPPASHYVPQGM
Summary of the method: (§1)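 Using Biotin-Ahx-Ub-VS at 0.5 µM final for 1 h, DUBs were labelled in HEK293T lysate (495 µg per sample) that had first been treated in triplicate with fragment at 200 µM or vehicle for 3 h. NeutrAvidin enrichment, LysC and trypsin digestion and diaPASEF LC-MS/MS followed. Spectronaut label-free quantities were global-median-normalised. Values are average log2 fragment/vehicle ratios by unpaired t-test, using proteins with ≥2 unique peptides.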

ATXN3 = ATXN3 (UniProt P54252)
Sequence of ATXN3 (P54252 whole entry): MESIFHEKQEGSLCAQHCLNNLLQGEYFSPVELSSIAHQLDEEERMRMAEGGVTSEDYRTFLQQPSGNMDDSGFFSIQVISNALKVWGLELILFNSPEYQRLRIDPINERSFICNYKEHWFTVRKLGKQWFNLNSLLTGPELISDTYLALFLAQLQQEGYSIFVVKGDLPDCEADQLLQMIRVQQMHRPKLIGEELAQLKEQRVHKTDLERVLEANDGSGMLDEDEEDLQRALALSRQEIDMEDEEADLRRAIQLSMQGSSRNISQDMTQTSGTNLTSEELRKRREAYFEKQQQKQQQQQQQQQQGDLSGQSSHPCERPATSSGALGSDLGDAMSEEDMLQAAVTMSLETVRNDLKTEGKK
Summary of the method: as §1

BAP1 = biological target: T2, BAP1 (UniProt Q92560)
T2 sequence (whole entry): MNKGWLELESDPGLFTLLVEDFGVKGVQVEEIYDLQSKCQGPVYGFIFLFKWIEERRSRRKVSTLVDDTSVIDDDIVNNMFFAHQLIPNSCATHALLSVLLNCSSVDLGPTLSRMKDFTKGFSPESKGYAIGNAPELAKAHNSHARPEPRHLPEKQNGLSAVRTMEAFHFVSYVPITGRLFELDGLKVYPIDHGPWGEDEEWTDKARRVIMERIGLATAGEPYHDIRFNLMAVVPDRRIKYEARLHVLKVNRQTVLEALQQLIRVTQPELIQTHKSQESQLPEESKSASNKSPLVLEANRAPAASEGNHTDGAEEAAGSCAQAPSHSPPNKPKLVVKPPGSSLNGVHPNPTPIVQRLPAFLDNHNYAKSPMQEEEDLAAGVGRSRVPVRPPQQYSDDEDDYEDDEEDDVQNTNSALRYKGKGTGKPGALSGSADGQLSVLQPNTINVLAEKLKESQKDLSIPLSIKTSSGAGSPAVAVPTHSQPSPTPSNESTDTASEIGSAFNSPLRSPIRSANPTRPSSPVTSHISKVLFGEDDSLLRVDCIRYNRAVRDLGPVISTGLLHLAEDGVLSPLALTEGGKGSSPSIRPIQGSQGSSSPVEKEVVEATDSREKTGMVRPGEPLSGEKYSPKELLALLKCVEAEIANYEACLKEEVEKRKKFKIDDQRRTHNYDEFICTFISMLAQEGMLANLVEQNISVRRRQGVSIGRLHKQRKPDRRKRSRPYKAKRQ
Summary of the method: as §1

EIF3F = EIF3F (UniProt O00303)
Sequence of EIF3F (O00303 whole entry): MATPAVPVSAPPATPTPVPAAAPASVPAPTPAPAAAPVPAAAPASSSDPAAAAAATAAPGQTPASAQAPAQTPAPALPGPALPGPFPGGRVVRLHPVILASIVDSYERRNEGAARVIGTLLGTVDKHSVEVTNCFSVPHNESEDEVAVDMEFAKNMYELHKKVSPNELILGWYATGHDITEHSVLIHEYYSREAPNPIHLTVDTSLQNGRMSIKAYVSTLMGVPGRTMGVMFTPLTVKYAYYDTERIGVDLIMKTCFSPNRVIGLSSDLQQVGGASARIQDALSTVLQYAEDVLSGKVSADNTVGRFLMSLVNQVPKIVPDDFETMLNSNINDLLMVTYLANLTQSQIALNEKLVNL
Summary of the method: as §1

EIF3H = EIF3H (UniProt O15372)
Sequence of EIF3H (O15372 whole entry): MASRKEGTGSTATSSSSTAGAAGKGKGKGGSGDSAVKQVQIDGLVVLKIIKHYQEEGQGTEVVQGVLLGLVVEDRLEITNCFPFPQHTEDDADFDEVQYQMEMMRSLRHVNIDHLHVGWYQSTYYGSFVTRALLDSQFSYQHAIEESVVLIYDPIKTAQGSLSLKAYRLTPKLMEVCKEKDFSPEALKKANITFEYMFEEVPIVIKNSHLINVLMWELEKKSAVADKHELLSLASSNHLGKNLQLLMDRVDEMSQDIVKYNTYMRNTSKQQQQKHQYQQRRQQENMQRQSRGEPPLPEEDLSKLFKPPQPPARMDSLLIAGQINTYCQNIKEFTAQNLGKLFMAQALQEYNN
Summary of the method: as §1

FAM105A = biological target: T3, FAM105A (UniProt Q9NUU6)
T3 sequence (whole entry): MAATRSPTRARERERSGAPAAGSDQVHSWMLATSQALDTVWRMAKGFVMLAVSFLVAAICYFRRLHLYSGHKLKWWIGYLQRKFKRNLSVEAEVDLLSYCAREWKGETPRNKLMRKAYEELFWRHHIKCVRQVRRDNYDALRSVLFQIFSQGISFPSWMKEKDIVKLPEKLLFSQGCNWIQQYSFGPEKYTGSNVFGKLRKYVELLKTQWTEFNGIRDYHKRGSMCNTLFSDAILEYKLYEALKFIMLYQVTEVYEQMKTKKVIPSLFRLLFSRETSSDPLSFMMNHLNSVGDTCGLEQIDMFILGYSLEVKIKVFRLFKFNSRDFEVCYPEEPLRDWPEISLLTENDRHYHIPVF
Summary of the method: as §1

OTUB1 = OTUB1 (UniProt Q96FW1)
Sequence of OTUB1 (Q96FW1 whole entry): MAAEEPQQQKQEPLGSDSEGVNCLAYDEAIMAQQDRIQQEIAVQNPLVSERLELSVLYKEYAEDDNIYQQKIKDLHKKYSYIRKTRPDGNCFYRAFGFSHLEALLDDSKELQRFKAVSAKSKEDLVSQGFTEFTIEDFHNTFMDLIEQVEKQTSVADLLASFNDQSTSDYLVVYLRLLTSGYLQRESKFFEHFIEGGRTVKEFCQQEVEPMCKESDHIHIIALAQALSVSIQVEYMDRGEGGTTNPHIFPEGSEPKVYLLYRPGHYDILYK
Summary of the method: as §1

OTUD4 = biological target: T4, OTUD4 (UniProt Q01804)
T4 sequence (whole entry): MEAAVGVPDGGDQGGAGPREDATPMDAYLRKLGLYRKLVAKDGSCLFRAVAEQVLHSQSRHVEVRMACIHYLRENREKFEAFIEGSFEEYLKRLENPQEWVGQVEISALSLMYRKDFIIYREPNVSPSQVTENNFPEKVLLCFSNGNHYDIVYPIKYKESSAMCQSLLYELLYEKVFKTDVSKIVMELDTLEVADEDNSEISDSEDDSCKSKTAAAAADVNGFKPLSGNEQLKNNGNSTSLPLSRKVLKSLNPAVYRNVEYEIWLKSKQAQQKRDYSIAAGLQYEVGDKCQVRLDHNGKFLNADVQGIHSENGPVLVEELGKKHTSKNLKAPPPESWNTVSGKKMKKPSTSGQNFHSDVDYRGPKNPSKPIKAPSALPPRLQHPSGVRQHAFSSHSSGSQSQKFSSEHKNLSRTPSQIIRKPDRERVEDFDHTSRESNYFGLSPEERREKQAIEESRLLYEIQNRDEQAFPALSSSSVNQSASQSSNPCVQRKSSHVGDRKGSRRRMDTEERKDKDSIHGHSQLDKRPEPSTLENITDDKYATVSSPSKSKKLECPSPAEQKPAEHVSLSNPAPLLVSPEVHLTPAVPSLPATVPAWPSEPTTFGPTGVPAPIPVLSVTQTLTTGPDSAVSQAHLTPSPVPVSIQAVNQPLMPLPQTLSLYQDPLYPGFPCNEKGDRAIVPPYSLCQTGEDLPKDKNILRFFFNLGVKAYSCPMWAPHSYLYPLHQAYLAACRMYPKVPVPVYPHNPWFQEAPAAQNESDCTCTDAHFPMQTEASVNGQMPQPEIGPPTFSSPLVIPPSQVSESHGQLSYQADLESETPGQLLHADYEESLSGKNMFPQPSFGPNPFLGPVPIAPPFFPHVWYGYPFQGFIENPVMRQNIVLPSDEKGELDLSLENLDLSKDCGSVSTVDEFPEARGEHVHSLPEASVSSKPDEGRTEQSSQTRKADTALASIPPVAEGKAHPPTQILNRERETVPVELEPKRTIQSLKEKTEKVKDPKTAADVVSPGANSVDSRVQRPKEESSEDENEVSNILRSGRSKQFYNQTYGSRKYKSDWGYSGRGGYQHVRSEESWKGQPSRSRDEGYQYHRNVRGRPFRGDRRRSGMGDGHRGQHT
Summary of the method: as §1

OTUD5 = biological target: T5, OTUD5 (UniProt Q96G74)
T5 sequence (whole entry): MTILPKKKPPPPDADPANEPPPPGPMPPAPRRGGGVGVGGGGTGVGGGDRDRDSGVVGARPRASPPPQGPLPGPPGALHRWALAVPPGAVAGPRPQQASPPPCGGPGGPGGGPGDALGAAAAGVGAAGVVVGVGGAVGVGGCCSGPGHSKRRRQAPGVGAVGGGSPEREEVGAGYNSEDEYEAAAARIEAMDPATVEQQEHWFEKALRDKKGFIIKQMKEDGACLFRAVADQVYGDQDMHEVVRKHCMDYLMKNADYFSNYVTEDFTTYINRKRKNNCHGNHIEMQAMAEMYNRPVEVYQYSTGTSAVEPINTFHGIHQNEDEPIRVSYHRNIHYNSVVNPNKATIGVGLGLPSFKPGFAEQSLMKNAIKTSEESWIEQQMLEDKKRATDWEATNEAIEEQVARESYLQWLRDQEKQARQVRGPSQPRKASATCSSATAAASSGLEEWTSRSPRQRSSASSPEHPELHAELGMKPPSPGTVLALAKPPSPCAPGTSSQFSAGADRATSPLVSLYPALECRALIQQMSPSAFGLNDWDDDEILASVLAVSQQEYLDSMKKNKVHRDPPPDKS
Summary of the method: as §1

Measured: log2 ratio of Biotin-Ahx-Ub-VS probe labelling

O=C(CCl)N1CCN(C(=O)N2CCCCC2)CC1
active: ALG13 -1.37 | ATXN3 -1.81 | BAP1 -1.46 | OTUD5 -1.13
inactive: EIF3F -0.507 | EIF3H 0.266 | FAM105A -0.215 | OTUB1 -0.524 | OTUD4 -0.638
